Assay outcomes as filed in PubChem BioAssay.
This is a sample that favours compounds with a hit; in the whole collection about 9.9% have one here.
KB-3-1 cytotox = kills parental KB-3-1 adenocarcinoma cells. KB-3-1 viability, CellTiter-Glo ATP luminescence, 72 h. Potency, µM (top dose mostly 46.1 µM), most hits filed as cytotoxic. 1.4% of 400,000 active; note: potency is the fitted concentration of half-maximal effect; % is set by controls: 0 for no effect and ±100 for the full control effect; nearly all actives have a fitted effect of over 60% in size
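Parental KB-3-1 viability, qHTS format: 72 h compound exposure, 37 °C; CellTiter-Glo; media-only wells and DMSO plates as controls; concentration-effect fits on corrected data.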
MCF10A rerep = DNA re-replication induction in MCF 10a cells; MCF 10A DNA re-replication, Hoechst nuclear intensity, 48 h; Potency, µM (titrated, usually from 46.1 µM), for the others: at the highest dose activity, positive = re-replication, usual class: activators; 2.9% of 350,000 active; note: potency is the fitted concentration of half-maximal effect; % of control where 0% means no effect; nearly all actives have a fitted effect of over 50% in size
SW480 rerep = induces DNA re-replication in SW480 colon adenocarcinoma cells; Potency, µM (top dose mostly 46.1 µM), inactives show top-dose re-replication activation, most hits filed as activators; SW480 DNA re-replication, Hoechst DNA content imaging, 48 h; 1.8% of 340,000 active; note: potency is the fitted concentration of half-maximal effect; % of control where 0% means no effect; nearly all actives have a fitted effect of over 55% in size
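DNA re-replication was detected as more nuclei of elevated Hoechst intensity after 48 hr exposure to compound (23 nL pinned per well of 250 cells).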
IL1B secr inh = inhibitors of inflammasome signaling (IL-1 beta secretion) | THP-1 LPS/ATP IL-1B secretion, AlphaLISA, 16 h; stronger effect = lower value | activity change, % at 57.5 µM | AID 743279 | 4.7% of 360,000 active; in the data active = activity change below about -50%; inconclusive = mostly about -30% to -49%; note: % is set by controls: 0 for no effect and ±100 for the full control effect
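THP-1 cells pretreated 1 hr with compounds (up to 57.5 uM final), then stimulated with LPS (250 ng/mL final) plus ATP (1.25 mM final); secreted IL-1B measured by AlphaLISA after 16 hr, decreased signal indicating inhibition.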
KB-V1 cytotox = kills drug-selected multidrug resistant KB-V1 cells; KB-V1 MDR cells viability, CellTiter-Glo, 72 h; Potency, µM (titrated, usually from 46.1 µM), usual class: cytotoxic; 3.4% of 400,000 active; AID 1347076; note: potency is the fitted concentration of half-maximal effect; % is set by controls: 0 for no effect and ±100 for the full control effect; nearly all actives have a fitted effect of over 60% in size
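Potencies derive from concentration-effect curves fitted to normalized luminescence (CellTiter-Glo) of KB-V1 cells treated for 72 h at 37 degrees C in phenol-red-free DMEM containing 10% FBS.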
* = called active by the depositor; i = inactive; ? = inconclusive; nt = no result shown; ! = not active in a repeat; [ ] = another dose, or the depositor's remark. Unless noted, calls come from the whole dose curve; as a rule, active = well fitted curve in the direction sought with a large enough effect; inconclusive = small, poorly fitted or top-dose-only effect, or another doubt; inactive = no such curve, though single readings can be large; an effect the other way counts as inactive or inconclusive.

SMILES	KB-3-1 cytotox	MCF10A rerep	SW480 rerep	IL1B secr inh	KB-V1 cytotox
CCn1cc(C(=O)NCc2ccc(Cl)cc2)c(=O)c2cc(S(=O)(=O)N(C)C3CCCCC3)ccc21	i	nt	nt	nt	i
COc1cc(C(=O)Nc2nc3nc(-c4ccccc4)cc(=O)n3[nH]2)cc(OC)c1OC	i	nt	nt	nt	?
Nc1c(-c2ccccc2)cnn1-c1cccc([N+](=O)[O-])c1	i	6.0%	-13.1%	?	23.1µM*
O=C(NCc1cccnc1)C(=O)NCC(c1ccco1)N1CCN(c2ccc(F)cc2)CC1 (stereo unspecified)	?	-1.6%	-105.7%	6.5	2.59µM*
CCOc1ccccc1NC(=O)N(Cc1ccc(C)o1)C1CCN(C(C)=O)CC1	i	nt	nt	nt	i
O=C(O)C(Cc1ccc(Cl)cc1)NS(=O)(=O)c1ccc(Cl)cc1 (stereo unspecified)	i	3.6%	-5.1%	29.4	i
COC(=O)c1cc(NC(=O)Nc2cccc(Cl)c2)ccc1Cl	i	-1.7%	0.1%	-96.9*	23.1µM*
CCCC(=O)NC1CCc2cc(OC)c(OC)c(OC)c2-c2ccc(OC)c(=O)cc21 (stereo unspecified)	0.13µM*	?	0.0046µM*	61.6	2.91µM*
Cc1ccc(NC(=O)CSc2n[nH]c(-c3ccccn3)n2)cc1	?	?	5.17µM*	56.9	i
O=C(NCC1CCCO1)c1cc(-c2ccc(F)cc2)no1 (stereo unspecified)	?	-2.5%	?	17.7	?
CCCCC/C(=N\NC(=O)CCC(=O)NCc1ccccc1)c1ccccc1	?	?	13.8%	-1.2	?
CC1=CC(C)(C)Nc2ccc(OC(=O)CN3C(=O)c4cccc5cccc(c45)C3=O)cc21	i	14.6µM*	?	-106.6*	i
COc1ccc(-c2ccc(CCC(=O)O)o2)cc1	?	?	?	?	i
O=[N+]([O-])c1ccc(Cl)c(-c2ccc(/C=N/n3cnnc3)o2)c1	i	2.4%	-8.6%	-25.8	i
Cc1n[nH]c(C)c1S(=O)(=O)N1CCCC(C(=O)N2CCN(c3ccc(Cl)cc3)CC2)C1 (stereo unspecified)	i	6.8%	?	-25.9	?
Cc1cccc(Cn2ncc(Cl)c(Cl)c2=O)c1	?	13µM*	5.8µM*	-102.4*	20.6µM*
COc1ccc(-c2nc3ccccc3o2)cc1NC(=O)COc1ccc(C)c(C)c1	5.8µM*	nt	nt	nt	?
COc1ccc(C)cc1NS(=O)(=O)c1c(C)nc2sc(C)cn2c1=O	i	nt	nt	nt	?
Cc1sc2ccccc2[n+]1CCC[n+]1c(C)sc2ccccc21	i	nt	nt	nt	i
COc1ccc(CCN(Cc2cc3cccc(C)c3[nH]c2=O)C(=O)NC2CCCCC2)cc1OC	i	2.7%	7.1%	-68.2*	?
CCc1ccc(/C=N/n2c(C)cc(C)c(C#N)c2=O)cc1	i	15.8%	-51.9%	26.8	9.2µM*
CC(C)(C)c1ccc(-c2noc(-c3ccc4c(c3)CCO4)n2)cc1	i	?	4.61µM*	12.4	?
CCOc1cc(C)c(Cl)cc1S(=O)(=O)NCc1ccc2c(c1)OCO2	?	?	?	-5.7	13µM*
COc1ccc(NC(=O)CSc2n[nH]c(N)n2)c([N+](=O)[O-])c1	i	4.3%	-13.0%	-19.4	i
c1ccc(CCNc2ncnc3c2cnn3-c2ccccc2)cc1	i	?	18.4µM*	?	i
SMILES	KB-3-1 cytotox	MCF10A rerep	SW480 rerep	IL1B secr inh	KB-V1 cytotox
COc1cc(C(=O)Nc2nc(-c3ccc(Cl)cc3)c(C)s2)ccc1OCC(=O)Nc1ccc(F)cc1	13µM*	?	nt	5.7	?
N#Cc1cnn(-c2ccccc2)c1NC(=O)CN1CCN(c2ccccc2)CC1	i	3.0%	-8.1%	36.6	i
COc1ccc(NC(=O)c2ccc(NC(=O)c3ccco3)cc2)c(OC)c1	?	-1.4%	-17.2%	-50.0*	i
O=C1S/C(=C\C=C\c2ccco2)C(=O)N1c1ccc(O)cc1	i	?	0.3%	-97.2*	i
COc1cc2c(cc1OC)C(C)N(C(=O)c1cc(Cl)nc(Cl)c1)CC2 (stereo unspecified)	?	9.2µM*	8.2µM*	84.9	i
Cc1noc(C)c1CSc1nc2ccccc2c(=O)n1-c1ccccc1	5.8µM*	7.31µM*	13µM*	-5.8	5.8µM*
C=CCOC(=O)C1=C(C)NC(SC)=C(C#N)C1c1ccc(OCC)cc1 (stereo unspecified)	i	?	2.8%	-75.0*!	?
CN(CCc1ccccc1)c1cc2c(c3c1ccn3C)C1CCC2O1 (stereo unspecified)	i	nt	nt	-19.8	i
CCC(C)(C)n1nnnc1C(c1cc2ccc(OC)cc2[nH]c1=O)N1CCc2ccccc21 (stereo unspecified)	i	?	?	-14.0	i
CC(=O)Nc1cccc(-c2csc(N)n2)c1	i	-2.3%	1.9%	-3.8	i
Cc1cc(C)c(OCCNCc2ccccc2)c(C)c1	i	-6.5%	0.4%	-54.3*	i
O=C(CNC(=S)N(Cc1ccccc1)Cc1cccs1)NCc1ccc(F)cc1	i	?	-8.7%	-71.3*	?
CC(=O)NNC(=O)CSc1nnc(-c2ccccc2)c(-c2ccccc2)n1	i	9.0%	3.1%	-4.7	i
COc1cc2c(c(OC)c1OC)-c1ccc(OC)c(=O)cc1C(NC(=O)c1ccccc1)CC2 (stereo unspecified)	0.0092µM*	?	0.0206µM*	10.3	?
COc1ccc2c(c1)c1c(c(=O)n(-c3ccc(OC)c(OC)c3)c(=O)n1Cc1ccccc1F)n2C	i	nt	nt	nt	i
CCOC(=O)C1=CCN(S(=O)(=O)c2ccccc2C)C1c1cccc(Cl)c1 (stereo unspecified)	?	nt	nt	12.5	20.6µM*
CCc1cccc(C)c1NC(=O)Nc1ccc2c(c1)OCO2	i	-2.0%	-3.6%	-19.9	i
CC(C)C(=O)NC(C)C(c1cccs1)N1CCN(c2ccccc2)CC1 (stereo unspecified)	i	10.3%	-4.8%	0.0	13µM*
COc1cccc(N2CCN(C(=O)c3nc(-c4ccc(Cl)cc4)n4c3CCCCC4)CC2)c1	i	nt	nt	nt	i
COc1cc(CC(=O)N2CCN(C(=O)C3CCCO3)CC2)cc(OC)c1OC (stereo unspecified)	i	18.1%	1.8%	4.0	i
Cc1cc(C)cc(NC(=O)CSc2oc(-c3cccs3)nc2S(=O)(=O)c2ccc(Br)cc2)c1	i	nt	nt	nt	i
COc1ccccc1/C=C/C(=O)OCC(=O)NC1CCCCCCC1	i	13.3%	-5.0%	12.3	i
Cc1ccc2oc(=O)n(CCCOc3ccccc3Cl)c2c1	?	nt	nt	nt	i
c1ccc(COc2cccc(-c3cc4nc(NCCc5ccncc5)ccn4n3)c2)cc1	?	nt	nt	-59.8*	i
O=C(CCl)N(O)c1ccc(C=Cc2ccccc2)cc1	i	?	?	-77.1*	i
